Assay results published in PubChem BioAssay AID485297 (National Center for Advancing Translational Sciences (NCATS), 2010).
Hit rate of the full screen: of about 320,000 compounds, about 9,100 (2.8%) were called active. Inconclusive results (about 3%) are left out. This excerpt belongs to a sample that is enriched for actives. Unmarked numbers belong to inactive results. The call rests on the fitted dose curve; in most records, active means well fitted activation curve with a large enough effect; inconclusive means small, poorly fitted or top-dose-only effect; inactive means no such curve, though single readings can be large or run the other way.

assay: qHTS Assay for Rab9 Promoter Activators; conditions: Huh7 Rab9 promoter-luciferase reporter, luminescence, 24 h; series mostly up to 9.22 µM; activation, negative = inhibition: at the top concentration; further: nearly all actives have a fitted effect of over 60% in size; on activation, negative = inhibition: % of control where 0% means no effect
Outline: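 Huh7 cells stably carrying a Rab9 promoter-luciferase reporter, 1500 cells per well in OP-MEM I with 10% FBS, treated with compound 24 hours at 37C. Luciferase activity read by luminescence after 10 minutes with Amplite reagent.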
Potency means the concentration at half of the fitted maximal effect.

Row | SMILES | activation, negative = inhibition | Potency
1 | O=C(Cn1nnc(-c2ccccc2)n1)NC(=O)NC1CCCC1 | -3.17% | –
2 | Cc1ccnc(NC(=O)c2ccco2)n1 | -3% | –
3 | Cc1occc1-c1nnc(SCC(=O)NC2(C#N)CCCC2)n1C | -3.34% | –
4 | CC(NC(=O)CSc1nc2c(cc1C#N)CN(C)CC2)c1ccccc1 (stereo not drawn) | 13.2% | –
5 | COc1cc(CC(=O)NCc2cccs2)cc(OC)c1OC | 1.53% | –
6 | CC(=O)c1c(C)[nH]c(C(=O)N2CCN(S(=O)(=O)c3ccc(F)c(F)c3)CC2)c1C | 0.546% | –
7 | COc1ccc(CNC(=O)COc2ccccc2C(=O)c2cnn(-c3ccccc3)c2)cc1OC | 21.1% | –
8 | O=C(Nc1ccncc1)c1ccc([N+](=O)[O-])cc1Cl | 1.06% [at 1.84 µM] | –
9 | COc1ccc(NC(=O)CN(C)C(=O)c2cc(C3CC3)nn2-c2ccccc2)cc1 | -1.8% | –
10 | Cc1ccc(SCCSc2ncccn2)cc1 | – | 2000 nM (active)
11 | CCNc1nc(-c2cc3ccccc3o2)cs1 | – | 1260 nM (active)
12 | O=C(c1ccc(N2CCOCC2)c([N+](=O)[O-])c1)N1CCN(S(=O)(=O)c2cccs2)CC1 | -3.99% | –
13 | O=C(CN1CCc2ccccc2C1)Nc1cccc(S(=O)(=O)N2CCOCC2)c1 | -0.571% | –
14 | Clc1ccc(-c2nnc(SCc3nc4ccccc4s3)o2)cc1 | 29.6% | –
15 | O=C(NCCC1=CCCCC1)C1CCN(Cc2cnn(-c3ccccc3)c2-n2cccc2)CC1 | -1.15% | –
16 | Cc1ccc(-c2cc(C(=O)N/N=C/C=C/c3ccco3)c3ccccc3n2)cc1C | 8.94% | –
17 | O=C(NC(=S)Nc1ccc(Cl)cc1Cl)C1CC1 | – | 2820 nM (active)
18 | Cc1nn(Cc2ccccc2)c(C)c1C(=O)N1CCN(CC(=O)Nc2ccccc2Cl)CC1 | -0.872% | –
19 | CC(C(=O)Nc1ccc(S(=O)(=O)N2CCCC2)cc1)N(C)Cc1ccc(F)cc1 (stereo not drawn) | -1.48% | –
20 | CCOc1ccc(NC(=O)Nc2cc(C)on2)cc1 | – | 1120 nM (active)
21 | O=C(NCC1CCCO1)c1ccc(S(=O)(=O)Nc2ccc(F)cc2)cc1 (stereo not drawn) | -3.46% | –
22 | COc1nc(-c2ccc(Cl)cc2)ccc1-c1noc(-c2cccs2)n1 | 14.7% | –

Row | SMILES | activation, negative = inhibition | Potency
23 | CC(C)(C)OC(=O)NCCCCCNC(=O)c1nc[nH]c1C(=O)NCc1ccccc1 | -5.73% | –
24 | Cc1ccc(F)c(NC(=O)CCOc2ccccc2C)c1 | -1.01% | –
25 | CCOC(=O)c1c(C)[nH]c(C2=NNC(=NC(C)COC)SC2)c1C (stereo not drawn) | – | 1580 nM (active)
26 | CCC[C@H]1CCCC/C=C\CCCC(=O)OCCN1C(=O)OC(C)(C)C | -5.47% | –
27 | CCc1noc(C)c1C(=O)N1CCN(S(=O)(=O)c2cccc(C(F)(F)F)c2)CC1 | 13.5% | –
28 | O=C(N/N=C/c1ccco1)c1ccc(C(=O)N/N=C/c2ccco2)o1 | -1.12% | –
29 | CCOCC(=O)NCc1ccc2c(c1)cc(C)n2C | 0.0404% | –
30 | Cc1noc(NS(=O)(=O)c2ccc(N/C=C/C(=O)c3ccccc3)cc2)c1C | -4.95% | –
31 | O=C(Nc1cc(S(=O)(=O)N2CCOCC2)ccc1OCC(F)(F)F)c1ccc(N2CCCC2=O)cc1 | 0.24% | –
32 | Cc1ccc(C)c(C(=O)COC(=O)Cn2[nH]c(=O)c3ccccc3c2=O)c1 | 0.526% | –
33 | COc1ccc(S(=O)(=O)Nc2cc(C)on2)cc1NC(C)=O | 1.82% | –
34 | CCCSC(=S)NC1CCS(=O)(=O)C1 (stereo not drawn) | -23.7% | –
35 | COc1ccc(/C=N/NC(=O)c2ccc3c(c2)OCCO3)c(OC)c1 | 1.01% | –
36 | CCO/N=C(/C)c1c(O)cc(-c2ccccc2)n(-c2ccccc2)c1=O | -1.37% | –
37 | CC(=O)NC12CC3CC(C1)CC(C(=O)N1CCN(C(=O)c4ccco4)CC1)(C3)C2 | 2.91% | –
38 | COc1ccc(OC)c(CN2CCN(C(=O)CNC(=O)c3cc(C)cc(C)c3)CC2)c1 | -0.729% | –
39 | O=C(CN1C(=O)NC2(CCOc3ccccc32)C1=O)NCc1ccc(F)cc1 (stereo not drawn) | -0.457% | –
40 | COC(=O)c1ccc(C)c(NC(=O)C2CC(=O)N(C3CCCC(C)C3C)C2)c1 (stereo not drawn) | -3.82% | –
41 | COc1ccccc1-c1cc(C(=O)N2CCCCC2)no1 | – | 3550 nM (active)
42 | Cn1nc(C(=O)OCC(=O)N(Cc2ccccc2)C(C)(C)C)c2ccccc2c1=O | -5.8% | –
43 | COc1cccc(-c2ccc3c(c2)S(=O)(=O)c2cccc(C(=O)O)c2C3=O)c1OC | -4.96% | –
44 | O=C(c1cc(-c2cccc(O)c2)on1)N1CCc2ccccc2C1 | -2.35% | –

Row | SMILES | activation, negative = inhibition | Potency
45 | Cn1nc(-c2ccccc2)c(-c2nc(-c3ccc(Cl)cc3)no2)c1Cl | 2.72% | –
46 | O=C(NCc1ccc2c(c1)OCO2)c1ccc(Cl)s1 | 13% | –
47 | O=C(NCCOc1ccccc1)c1ccccc1 | – | 708 nM (active)
48 | CC(C)(C)C(=O)OCc1nc(-c2ccc(O)c(O)c2)cs1 | 9.03% | –
49 | OCCC1CN(Cc2cccn2-c2nccs2)CCN1CCc1ccccc1 (stereo not drawn) | -10.8% | –
50 | Cc1nnc2n1N=C(c1ccccc1)CS2 | -13.1% | –
51 | COC(=O)c1cc(NC(=O)C2C3C=CC(C3)C2C(=O)O)cc(C(=O)OC)c1 (stereo not drawn) | -9.89% | –
52 | COc1ccc(C2Nc3ccccc3C(=O)N2c2ccc(Cl)cc2)cc1Cn1cc([N+](=O)[O-])cn1 (stereo not drawn) | – | 2000 nM (active)
53 | CCOC(=O)c1nc(-c2ccc3c(c2)OCO3)[nH]c1C | 20.9% | –
54 | CCOc1cc(CNCCN(C)C)c(Cl)cc1OCC(=O)NCCc1ccccc1 | -6.67% | –
55 | Cc1ccc(COC(=O)CN2C(=O)NC3(CCCC3)C2=O)cc1 | 3.61% | –
56 | CCN(CC)S(=O)(=O)c1ccc(-c2cn3ccc(C)cc3n2)cc1 | – | 2240 nM (active)
57 | CCOC(=O)c1cc2c(nc1NC(=S)Nc1ccccc1)CC(C)(CC)OC2 (stereo not drawn) | 2.37% | –
58 | COCCN1CCN(C(=O)c2cc(COc3ccc(F)cc3Cl)on2)CC1 | 4.22% | –
59 | O=C(COc1nc2ccccc2nc1N1CCOCC1)NCC(F)(F)F | 1.89% | –
60 | CCc1cccc(NC(=O)COC(=O)c2cc(=O)c3ccccc3o2)c1 | -11.3% | –
61 | CCOc1ncccc1C(=O)OCC(=O)Nc1cccc(S(=O)(=O)N2CCCCCC2)c1 | -0.596% | –
62 | COc1cccc(C(=O)Nc2cc3c(cc2Br)OCCCO3)c1 | – | 2820 nM (active)
63 | COc1ccc(C(=O)O/N=C(\N)c2ccccn2)cc1[N+](=O)[O-] | – | 4470 nM (active)
64 | CCOc1ccc(N2C(=O)CSC2=NC#N)cc1 | -2.64% | –
65 | O=C(Nc1nc2ccccc2s1)c1ccc2c(c1)OCO2 | – | 316 nM (active)
66 | O=C(Nc1ccc(-c2csc(Nc3cccc(C(F)(F)F)c3)n2)cc1)c1cccc(C(F)(F)F)c1 | -13.6% | –

Row | SMILES | activation, negative = inhibition | Potency
67 | Cc1cc(C)cc(-c2nnc(SCC(=O)NC3CC3)o2)c1 | 0.777% | –
68 | O=C(C1CC(=O)N(C2CCCC2)C1)N1CCN(c2cccc(C(F)(F)F)c2)CC1 (stereo not drawn) | -9.77% | –
69 | CC(=O)Nc1ccc(-c2nc3ccccc3o2)cc1 | – | 1000 nM (active)
70 | O=C(Nc1ccc2oc(-c3ccccc3F)nc2c1)c1ccco1 | – | 1000 nM (active)
71 | CNC(=O)C1CC(=O)N(c2ccc(OCC(=O)Nc3ccccc3C)cc2)C1 (stereo not drawn) | 5.32% | –
72 | COc1cc(C#Cc2ccc3cc(CCCO)oc(=O)c3c2)cc(OC)c1 | -2.52% | –
73 | Nc1ccc(-c2nnc(-c3ccccc3)o2)cc1 | – | 3980 nM (active)
74 | CC(C)(C)c1ccc(/C=C/C(=O)Nc2ncccn2)cc1 | – | 3980 nM (active)
75 | COc1ccc(NC(=O)c2sc(N)nc2-c2ccccc2)cc1 | -0.349% | –
76 | CN(Cc1cnccn1)C(=O)c1cc(COc2cccc(C(F)(F)F)c2)on1 | 29.7% | –
77 | O=C(CSc1nnc(Nc2ccccc2F)s1)NC1CCCC1 | 19.2% | –
78 | O=C(/C=C/c1ccc2c(c1)OCO2)NCc1ccc(F)cc1 | 0.0512% | –
79 | COc1ccc(C(=O)NC2=NCCS2)c(OC)c1 | – | 1410 nM (active)
80 | O=C(Nc1ccccc1)c1ccccc1NC(=O)C(F)(F)F | 28.5% | –
81 | CCN(CC(=O)Nc1c(F)cccc1F)C(=O)c1ccc(-c2ccc(C(C)=O)cc2)o1 | -4.82% | –
82 | O=C(CN1CCCSc2ccccc21)N1CCN(S(=O)(=O)c2ccccc2)CC1 | -0.455% | –
83 | O=C(CN1CCC(O)(c2cccc(C(F)(F)F)c2)CC1)NCCc1ccccc1 | -1.32% | –
84 | O=C(CSc1nnc(-c2ccc([N+](=O)[O-])cc2)o1)Nc1ccccn1 | – | 398 nM (active)
85 | CN(c1ccc(O)cc1)c1nc(-c2cccnc2)cs1 | 2.25% | –
86 | COc1ccc([N+](=O)[O-])cc1-c1nc2ccccc2nc1-c1ccccc1 | 2.73% | –
87 | Cc1nc(-c2ccc(F)cc2)c(CC(=O)N(C)CC(=O)Nc2c(C)cccc2C)s1 | 7.06% | –
88 | COC(=O)CSc1nnc(-c2cccnc2)o1 | -5.2% | –

Row | SMILES | activation, negative = inhibition | Potency
89 | CN(C)c1nc(=Nc2cccc(Cl)c2)ss1 | 0.0085% | –
90 | COc1ccc(C(=O)NCc2nnc(SCC(=O)Nc3cccc(OC)c3)o2)cc1 | -2.44% | –
91 | CC(=O)c1ccc(OCCCC(=O)Nc2ccc(C)c(S(=O)(=O)N3CCOCC3)c2)cc1 | -10.3% | –
92 | Cc1ccc(/C=N/NC(=O)c2sccc2OCc2ccc(F)cc2)cc1 | -11.5% | –
93 | CCOc1ccc(N/C=C/C(=O)c2cc(OC)c(OC)c(OC)c2)cc1 | 0.529% | –
94 | Cc1ccc(F)c(NC(=O)CCc2ccccc2)c1 | – | 2820 nM (active)
95 | Nc1cccc(CCc2nc3ccccc3[nH]2)c1 | 3.01% | –
96 | Cc1cnc(NC(=O)c2ccc(Cl)nc2)s1 | – | 2820 nM (active)
97 | COc1cccc(C(=O)Nc2nnc(S(=O)(=O)N3CCCCC3)s2)c1 | 3.53% | –
98 | Cc1cc(SCc2c(F)cccc2Cl)nc(=O)[nH]1 | 8.66% | –
99 | N#Cc1c(NC(=O)C2CC(Cl)=CCC2C(=O)O)sc2c1CCCCC2 (stereo not drawn) | 0.959% | –
100 | Cc1ccccc1CC1(CO)CCCN(C(=O)c2cc(-c3ccccc3)no2)C1 (stereo not drawn) | -4.08% | –
101 | COC(=O)CSc1nc(C)c2ccc(OC)cc2n1 | 0.128% | –
102 | COc1cc([C@H](Cc2ccccc2)NC(C)=O)oc(=O)c1 | 3.07% | –
103 | CCn1cnc2scc(-c3ccc(C)c(C)c3)c2c1=O | -0.893% | –
104 | O=C1Cc2cc(S(=O)(=O)Nc3cccc(F)c3)ccc2N1 | 1.59% | –
105 | CCOC(=O)CSc1nnc(-c2ccc([N+](=O)[O-])cc2)o1 | -5.1% | –
106 | Cc1ccccc1Nc1nc(N)nc(COC(=O)CCC(=O)c2ccc(F)cc2)n1 | 1.65% | –
107 | CC(=O)Nc1cc2ccc(OC(C)=O)cc2oc1=O | 3.39% | –
108 | COc1ccccc1CC(=O)Nc1ccc(F)cc1F | 6.21% | –
